From the supplement of paper PMC11732987, “Enantioselective OTUD7B fragment discovery through chemoproteomics screening and high-throughput optimisation” (Communications Chemistry, 2025)

Tests used:
Assay in all cases: log2 ratio of Biotin-Ahx-Ub-VS probe labelling (fragment/DMSO); higher = less target engagement (more negative = stronger competition), active = hit call of the paper (q ≤ 0.05, log2 ratio ≤ -1)
Conditions in all cases: compound concentration: 200 uM; treatment time: 3 h
USP42 = molecular target: T1, USP42 (UniProt Q9H9J4)
T1 sequence (whole entry): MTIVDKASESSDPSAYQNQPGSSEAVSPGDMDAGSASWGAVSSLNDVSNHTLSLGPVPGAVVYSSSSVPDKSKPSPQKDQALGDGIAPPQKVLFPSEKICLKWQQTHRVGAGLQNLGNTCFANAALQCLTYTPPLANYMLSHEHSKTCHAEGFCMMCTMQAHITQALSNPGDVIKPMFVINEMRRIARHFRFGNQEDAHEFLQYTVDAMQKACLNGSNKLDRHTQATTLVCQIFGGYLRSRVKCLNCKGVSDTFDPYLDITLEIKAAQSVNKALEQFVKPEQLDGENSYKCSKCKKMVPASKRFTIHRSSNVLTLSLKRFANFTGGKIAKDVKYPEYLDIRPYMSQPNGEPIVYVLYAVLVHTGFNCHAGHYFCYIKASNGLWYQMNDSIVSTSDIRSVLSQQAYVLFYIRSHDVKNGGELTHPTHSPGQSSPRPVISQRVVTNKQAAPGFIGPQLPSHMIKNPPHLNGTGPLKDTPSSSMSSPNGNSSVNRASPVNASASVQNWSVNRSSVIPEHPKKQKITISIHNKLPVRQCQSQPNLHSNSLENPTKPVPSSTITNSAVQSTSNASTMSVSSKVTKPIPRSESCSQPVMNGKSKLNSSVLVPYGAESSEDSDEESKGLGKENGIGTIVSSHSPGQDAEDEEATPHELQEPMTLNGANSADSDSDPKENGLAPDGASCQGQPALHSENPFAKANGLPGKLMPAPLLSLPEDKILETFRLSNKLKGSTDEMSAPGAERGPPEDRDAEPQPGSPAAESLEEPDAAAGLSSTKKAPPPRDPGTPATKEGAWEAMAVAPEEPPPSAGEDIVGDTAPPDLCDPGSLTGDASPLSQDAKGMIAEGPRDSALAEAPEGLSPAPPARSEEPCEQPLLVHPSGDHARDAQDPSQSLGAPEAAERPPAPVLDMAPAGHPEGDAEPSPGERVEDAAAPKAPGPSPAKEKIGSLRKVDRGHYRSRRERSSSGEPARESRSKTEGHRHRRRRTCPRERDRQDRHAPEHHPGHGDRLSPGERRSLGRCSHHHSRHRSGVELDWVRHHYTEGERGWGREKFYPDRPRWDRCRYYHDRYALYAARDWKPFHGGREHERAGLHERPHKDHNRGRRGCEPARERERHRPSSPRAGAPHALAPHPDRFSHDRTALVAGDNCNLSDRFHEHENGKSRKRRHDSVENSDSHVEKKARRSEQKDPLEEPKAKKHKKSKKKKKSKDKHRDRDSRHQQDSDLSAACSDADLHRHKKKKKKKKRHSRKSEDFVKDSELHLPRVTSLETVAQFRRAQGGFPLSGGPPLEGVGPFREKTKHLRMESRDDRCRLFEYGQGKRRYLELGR
Summary of the method: (§1)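 HEK293T lysate (495 µg per sample, in Tris/CHAPS/IGEPAL buffer with protease inhibitors) was exposed in triplicate for 3 h to fragment at 200 µM or to vehicle, then to Biotin-Ahx-Ub-VS at 0.5 µM final for 1 h. Labelled DUBs were enriched on NeutrAvidin, digested with LysC and trypsin, and analysed by diaPASEF LC-MS/MS. Spectronaut label-free quantities were normalised to the global median, and values are average log2 ratios of fragment over vehicle from an unpaired t-test. Only proteins with ≥2 unique peptides were used.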

USP46 = USP46 (UniProt P62068)
Summary of the method: as §1

USP47 = molecular target: T2, USP47 (UniProt Q96K76)
T2 sequence (whole entry): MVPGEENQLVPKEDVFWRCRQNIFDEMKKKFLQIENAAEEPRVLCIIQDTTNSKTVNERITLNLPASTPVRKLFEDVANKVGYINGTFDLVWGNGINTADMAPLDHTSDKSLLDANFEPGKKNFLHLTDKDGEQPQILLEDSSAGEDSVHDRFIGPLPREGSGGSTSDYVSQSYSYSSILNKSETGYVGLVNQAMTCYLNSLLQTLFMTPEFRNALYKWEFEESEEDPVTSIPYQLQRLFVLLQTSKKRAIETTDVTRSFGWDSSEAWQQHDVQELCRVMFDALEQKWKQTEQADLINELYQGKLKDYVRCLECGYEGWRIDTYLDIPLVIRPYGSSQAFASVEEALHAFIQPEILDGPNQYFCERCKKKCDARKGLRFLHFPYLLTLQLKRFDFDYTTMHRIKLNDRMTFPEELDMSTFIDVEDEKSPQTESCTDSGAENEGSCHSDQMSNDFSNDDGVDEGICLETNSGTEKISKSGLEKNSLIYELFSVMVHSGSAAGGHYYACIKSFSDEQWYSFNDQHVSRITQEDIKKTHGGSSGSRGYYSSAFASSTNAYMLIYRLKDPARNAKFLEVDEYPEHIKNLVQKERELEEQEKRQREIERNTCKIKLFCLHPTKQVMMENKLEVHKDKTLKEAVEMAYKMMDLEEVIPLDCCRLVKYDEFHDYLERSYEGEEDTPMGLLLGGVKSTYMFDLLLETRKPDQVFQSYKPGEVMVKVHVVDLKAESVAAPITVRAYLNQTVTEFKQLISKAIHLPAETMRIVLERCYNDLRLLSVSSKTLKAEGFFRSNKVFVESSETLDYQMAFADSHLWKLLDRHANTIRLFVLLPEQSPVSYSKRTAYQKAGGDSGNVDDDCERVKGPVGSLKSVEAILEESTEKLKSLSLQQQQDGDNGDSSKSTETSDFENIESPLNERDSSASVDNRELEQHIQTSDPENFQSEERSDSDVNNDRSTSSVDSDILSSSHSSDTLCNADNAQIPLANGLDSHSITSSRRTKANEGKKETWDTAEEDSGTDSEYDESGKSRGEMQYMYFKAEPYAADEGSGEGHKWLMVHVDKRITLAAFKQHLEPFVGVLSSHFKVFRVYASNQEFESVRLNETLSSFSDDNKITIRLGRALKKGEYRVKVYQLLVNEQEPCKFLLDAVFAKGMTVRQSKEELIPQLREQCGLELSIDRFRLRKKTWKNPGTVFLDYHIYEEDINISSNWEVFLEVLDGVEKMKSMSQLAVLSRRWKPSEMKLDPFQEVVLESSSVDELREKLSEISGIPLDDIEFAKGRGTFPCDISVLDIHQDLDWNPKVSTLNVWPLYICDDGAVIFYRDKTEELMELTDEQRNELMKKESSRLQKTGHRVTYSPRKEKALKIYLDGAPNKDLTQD
Summary of the method: as §1

USP48 = molecular target: T3, USP48 (UniProt Q86UV5)
T3 sequence (whole entry): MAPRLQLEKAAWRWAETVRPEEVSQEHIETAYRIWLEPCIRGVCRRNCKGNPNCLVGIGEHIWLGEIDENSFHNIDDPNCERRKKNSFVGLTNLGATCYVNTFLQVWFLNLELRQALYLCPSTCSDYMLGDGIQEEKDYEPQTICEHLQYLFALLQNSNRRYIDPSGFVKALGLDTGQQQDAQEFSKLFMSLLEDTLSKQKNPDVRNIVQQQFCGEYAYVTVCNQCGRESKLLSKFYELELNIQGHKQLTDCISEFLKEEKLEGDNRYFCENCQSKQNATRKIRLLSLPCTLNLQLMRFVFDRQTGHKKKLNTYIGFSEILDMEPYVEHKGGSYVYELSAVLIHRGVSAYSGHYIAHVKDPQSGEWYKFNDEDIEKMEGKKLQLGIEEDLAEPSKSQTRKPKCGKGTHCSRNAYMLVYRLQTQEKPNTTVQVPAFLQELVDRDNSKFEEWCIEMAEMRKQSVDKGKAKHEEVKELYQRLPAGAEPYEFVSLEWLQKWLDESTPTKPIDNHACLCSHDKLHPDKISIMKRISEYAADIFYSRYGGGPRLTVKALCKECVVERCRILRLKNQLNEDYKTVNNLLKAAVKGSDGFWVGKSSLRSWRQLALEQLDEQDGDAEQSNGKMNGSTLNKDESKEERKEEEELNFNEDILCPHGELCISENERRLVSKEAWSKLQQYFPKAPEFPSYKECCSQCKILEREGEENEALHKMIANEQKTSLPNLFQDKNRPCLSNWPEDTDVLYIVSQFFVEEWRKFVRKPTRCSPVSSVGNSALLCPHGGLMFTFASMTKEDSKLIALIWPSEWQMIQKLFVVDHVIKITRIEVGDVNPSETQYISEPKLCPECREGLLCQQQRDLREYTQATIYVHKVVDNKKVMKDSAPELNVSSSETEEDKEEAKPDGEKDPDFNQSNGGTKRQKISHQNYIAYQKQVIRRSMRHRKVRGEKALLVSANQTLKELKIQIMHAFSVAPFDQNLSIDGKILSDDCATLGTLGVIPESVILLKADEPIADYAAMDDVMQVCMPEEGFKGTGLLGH
Summary of the method: as §1

USP5 = molecular target: T4, USP5 (UniProt P45974)
T4 sequence (whole entry): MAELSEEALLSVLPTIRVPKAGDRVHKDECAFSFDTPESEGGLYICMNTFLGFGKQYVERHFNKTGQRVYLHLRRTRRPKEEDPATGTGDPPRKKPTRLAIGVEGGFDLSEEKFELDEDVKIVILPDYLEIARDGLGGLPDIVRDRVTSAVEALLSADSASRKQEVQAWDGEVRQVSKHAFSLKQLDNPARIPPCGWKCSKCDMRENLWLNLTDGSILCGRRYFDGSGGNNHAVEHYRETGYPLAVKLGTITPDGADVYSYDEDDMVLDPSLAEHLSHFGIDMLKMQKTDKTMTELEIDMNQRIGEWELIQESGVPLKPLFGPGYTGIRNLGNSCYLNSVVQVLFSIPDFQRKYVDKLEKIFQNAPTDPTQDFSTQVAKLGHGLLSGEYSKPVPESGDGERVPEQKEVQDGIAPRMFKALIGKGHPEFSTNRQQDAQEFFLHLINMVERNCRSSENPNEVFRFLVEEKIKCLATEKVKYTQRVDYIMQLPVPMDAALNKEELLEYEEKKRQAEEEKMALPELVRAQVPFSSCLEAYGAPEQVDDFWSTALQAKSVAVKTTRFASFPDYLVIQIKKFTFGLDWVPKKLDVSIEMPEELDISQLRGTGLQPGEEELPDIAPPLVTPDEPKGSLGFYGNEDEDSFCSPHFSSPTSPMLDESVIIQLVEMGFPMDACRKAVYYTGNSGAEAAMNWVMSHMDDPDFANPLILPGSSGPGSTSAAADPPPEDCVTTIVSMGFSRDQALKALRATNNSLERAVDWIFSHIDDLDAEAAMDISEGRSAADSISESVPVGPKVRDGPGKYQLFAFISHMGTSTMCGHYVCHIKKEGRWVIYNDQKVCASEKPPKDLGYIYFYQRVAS
Summary of the method: as §1

USP54 = USP54 (UniProt Q70EL1)
Summary of the method: as §1

USP7 = USP7 (UniProt Q93009)
Summary of the method: as §1

USP8 = molecular target: T5, USP8 (UniProt P40818)
T5 sequence (whole entry): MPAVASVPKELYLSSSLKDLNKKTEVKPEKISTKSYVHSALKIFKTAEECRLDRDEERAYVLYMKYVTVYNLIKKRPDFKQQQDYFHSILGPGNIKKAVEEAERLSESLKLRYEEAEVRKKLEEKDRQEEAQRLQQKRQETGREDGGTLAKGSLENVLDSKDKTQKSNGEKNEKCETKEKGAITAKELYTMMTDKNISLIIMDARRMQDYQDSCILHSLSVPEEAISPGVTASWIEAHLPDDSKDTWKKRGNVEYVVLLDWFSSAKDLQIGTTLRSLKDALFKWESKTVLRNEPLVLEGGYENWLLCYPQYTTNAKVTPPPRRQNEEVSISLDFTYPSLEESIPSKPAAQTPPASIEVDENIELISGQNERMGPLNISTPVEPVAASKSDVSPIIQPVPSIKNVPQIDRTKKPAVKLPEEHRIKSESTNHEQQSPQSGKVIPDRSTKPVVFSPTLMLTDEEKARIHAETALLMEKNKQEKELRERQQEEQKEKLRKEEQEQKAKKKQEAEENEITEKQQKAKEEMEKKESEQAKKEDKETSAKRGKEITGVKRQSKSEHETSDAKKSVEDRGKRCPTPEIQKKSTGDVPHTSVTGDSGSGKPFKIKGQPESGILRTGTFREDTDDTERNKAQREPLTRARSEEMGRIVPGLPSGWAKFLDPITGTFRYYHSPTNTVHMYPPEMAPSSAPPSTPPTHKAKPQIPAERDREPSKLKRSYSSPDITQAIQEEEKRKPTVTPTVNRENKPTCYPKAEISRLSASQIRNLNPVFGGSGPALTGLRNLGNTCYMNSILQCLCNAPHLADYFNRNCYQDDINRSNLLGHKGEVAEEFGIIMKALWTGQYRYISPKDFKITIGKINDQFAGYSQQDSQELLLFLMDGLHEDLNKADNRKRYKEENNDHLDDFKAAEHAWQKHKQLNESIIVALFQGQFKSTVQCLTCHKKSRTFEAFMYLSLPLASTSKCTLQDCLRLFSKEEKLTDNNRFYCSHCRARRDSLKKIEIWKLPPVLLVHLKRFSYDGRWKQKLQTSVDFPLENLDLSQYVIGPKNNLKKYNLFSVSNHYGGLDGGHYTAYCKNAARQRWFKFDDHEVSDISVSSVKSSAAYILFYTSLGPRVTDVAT
Summary of the method: as §1

USP9X = USP9X (UniProt Q93008)
Summary of the method: as §1

UniProt O00487 = molecular target: UniProt O00487
Summary of the method: as §1

Measured: log2 ratio of Biotin-Ahx-Ub-VS probe labelling

USP54, sequence (Q70EL1 whole entry): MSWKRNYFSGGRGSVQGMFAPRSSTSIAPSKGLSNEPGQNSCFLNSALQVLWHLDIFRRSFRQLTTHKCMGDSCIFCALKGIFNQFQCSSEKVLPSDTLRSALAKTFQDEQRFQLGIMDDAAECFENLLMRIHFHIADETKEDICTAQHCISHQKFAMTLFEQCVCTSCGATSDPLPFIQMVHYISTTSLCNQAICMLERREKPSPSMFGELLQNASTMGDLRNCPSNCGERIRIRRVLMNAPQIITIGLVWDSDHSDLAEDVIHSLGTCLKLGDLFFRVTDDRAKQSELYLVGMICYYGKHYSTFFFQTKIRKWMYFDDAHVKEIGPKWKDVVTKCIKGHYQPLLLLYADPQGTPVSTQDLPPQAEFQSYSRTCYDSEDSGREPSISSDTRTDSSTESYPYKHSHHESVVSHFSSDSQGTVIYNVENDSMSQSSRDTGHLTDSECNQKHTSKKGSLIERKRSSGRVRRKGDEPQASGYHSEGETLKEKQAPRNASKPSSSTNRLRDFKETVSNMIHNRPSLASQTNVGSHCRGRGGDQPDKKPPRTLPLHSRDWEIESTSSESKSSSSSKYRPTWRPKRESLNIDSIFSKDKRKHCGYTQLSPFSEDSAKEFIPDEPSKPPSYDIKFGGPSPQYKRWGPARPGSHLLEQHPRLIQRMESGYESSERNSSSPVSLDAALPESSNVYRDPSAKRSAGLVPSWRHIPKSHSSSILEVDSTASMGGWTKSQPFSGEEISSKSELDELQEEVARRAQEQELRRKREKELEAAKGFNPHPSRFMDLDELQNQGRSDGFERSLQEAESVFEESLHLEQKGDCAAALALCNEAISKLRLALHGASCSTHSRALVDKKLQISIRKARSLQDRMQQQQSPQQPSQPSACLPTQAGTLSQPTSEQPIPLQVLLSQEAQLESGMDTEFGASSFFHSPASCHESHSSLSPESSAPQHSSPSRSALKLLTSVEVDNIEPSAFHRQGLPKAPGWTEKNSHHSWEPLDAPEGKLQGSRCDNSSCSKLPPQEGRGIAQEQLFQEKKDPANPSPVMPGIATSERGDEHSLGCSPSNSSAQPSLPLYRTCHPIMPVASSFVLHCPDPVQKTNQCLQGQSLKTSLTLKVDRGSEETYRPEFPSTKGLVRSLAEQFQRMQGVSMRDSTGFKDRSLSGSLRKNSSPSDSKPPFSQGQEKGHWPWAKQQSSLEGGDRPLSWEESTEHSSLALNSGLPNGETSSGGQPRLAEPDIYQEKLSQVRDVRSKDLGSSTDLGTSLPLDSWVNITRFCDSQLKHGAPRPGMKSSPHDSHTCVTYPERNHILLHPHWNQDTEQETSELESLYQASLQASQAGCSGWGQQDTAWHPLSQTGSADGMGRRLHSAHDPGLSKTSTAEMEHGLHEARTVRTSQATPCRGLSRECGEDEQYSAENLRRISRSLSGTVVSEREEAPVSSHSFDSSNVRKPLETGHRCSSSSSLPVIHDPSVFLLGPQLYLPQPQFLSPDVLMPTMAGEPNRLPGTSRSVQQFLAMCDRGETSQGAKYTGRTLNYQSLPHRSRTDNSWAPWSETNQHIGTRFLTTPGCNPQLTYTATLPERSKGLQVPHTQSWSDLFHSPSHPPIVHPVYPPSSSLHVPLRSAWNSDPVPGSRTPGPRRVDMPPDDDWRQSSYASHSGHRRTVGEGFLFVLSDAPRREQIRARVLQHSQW
USP9X, sequence (Q93008 whole entry): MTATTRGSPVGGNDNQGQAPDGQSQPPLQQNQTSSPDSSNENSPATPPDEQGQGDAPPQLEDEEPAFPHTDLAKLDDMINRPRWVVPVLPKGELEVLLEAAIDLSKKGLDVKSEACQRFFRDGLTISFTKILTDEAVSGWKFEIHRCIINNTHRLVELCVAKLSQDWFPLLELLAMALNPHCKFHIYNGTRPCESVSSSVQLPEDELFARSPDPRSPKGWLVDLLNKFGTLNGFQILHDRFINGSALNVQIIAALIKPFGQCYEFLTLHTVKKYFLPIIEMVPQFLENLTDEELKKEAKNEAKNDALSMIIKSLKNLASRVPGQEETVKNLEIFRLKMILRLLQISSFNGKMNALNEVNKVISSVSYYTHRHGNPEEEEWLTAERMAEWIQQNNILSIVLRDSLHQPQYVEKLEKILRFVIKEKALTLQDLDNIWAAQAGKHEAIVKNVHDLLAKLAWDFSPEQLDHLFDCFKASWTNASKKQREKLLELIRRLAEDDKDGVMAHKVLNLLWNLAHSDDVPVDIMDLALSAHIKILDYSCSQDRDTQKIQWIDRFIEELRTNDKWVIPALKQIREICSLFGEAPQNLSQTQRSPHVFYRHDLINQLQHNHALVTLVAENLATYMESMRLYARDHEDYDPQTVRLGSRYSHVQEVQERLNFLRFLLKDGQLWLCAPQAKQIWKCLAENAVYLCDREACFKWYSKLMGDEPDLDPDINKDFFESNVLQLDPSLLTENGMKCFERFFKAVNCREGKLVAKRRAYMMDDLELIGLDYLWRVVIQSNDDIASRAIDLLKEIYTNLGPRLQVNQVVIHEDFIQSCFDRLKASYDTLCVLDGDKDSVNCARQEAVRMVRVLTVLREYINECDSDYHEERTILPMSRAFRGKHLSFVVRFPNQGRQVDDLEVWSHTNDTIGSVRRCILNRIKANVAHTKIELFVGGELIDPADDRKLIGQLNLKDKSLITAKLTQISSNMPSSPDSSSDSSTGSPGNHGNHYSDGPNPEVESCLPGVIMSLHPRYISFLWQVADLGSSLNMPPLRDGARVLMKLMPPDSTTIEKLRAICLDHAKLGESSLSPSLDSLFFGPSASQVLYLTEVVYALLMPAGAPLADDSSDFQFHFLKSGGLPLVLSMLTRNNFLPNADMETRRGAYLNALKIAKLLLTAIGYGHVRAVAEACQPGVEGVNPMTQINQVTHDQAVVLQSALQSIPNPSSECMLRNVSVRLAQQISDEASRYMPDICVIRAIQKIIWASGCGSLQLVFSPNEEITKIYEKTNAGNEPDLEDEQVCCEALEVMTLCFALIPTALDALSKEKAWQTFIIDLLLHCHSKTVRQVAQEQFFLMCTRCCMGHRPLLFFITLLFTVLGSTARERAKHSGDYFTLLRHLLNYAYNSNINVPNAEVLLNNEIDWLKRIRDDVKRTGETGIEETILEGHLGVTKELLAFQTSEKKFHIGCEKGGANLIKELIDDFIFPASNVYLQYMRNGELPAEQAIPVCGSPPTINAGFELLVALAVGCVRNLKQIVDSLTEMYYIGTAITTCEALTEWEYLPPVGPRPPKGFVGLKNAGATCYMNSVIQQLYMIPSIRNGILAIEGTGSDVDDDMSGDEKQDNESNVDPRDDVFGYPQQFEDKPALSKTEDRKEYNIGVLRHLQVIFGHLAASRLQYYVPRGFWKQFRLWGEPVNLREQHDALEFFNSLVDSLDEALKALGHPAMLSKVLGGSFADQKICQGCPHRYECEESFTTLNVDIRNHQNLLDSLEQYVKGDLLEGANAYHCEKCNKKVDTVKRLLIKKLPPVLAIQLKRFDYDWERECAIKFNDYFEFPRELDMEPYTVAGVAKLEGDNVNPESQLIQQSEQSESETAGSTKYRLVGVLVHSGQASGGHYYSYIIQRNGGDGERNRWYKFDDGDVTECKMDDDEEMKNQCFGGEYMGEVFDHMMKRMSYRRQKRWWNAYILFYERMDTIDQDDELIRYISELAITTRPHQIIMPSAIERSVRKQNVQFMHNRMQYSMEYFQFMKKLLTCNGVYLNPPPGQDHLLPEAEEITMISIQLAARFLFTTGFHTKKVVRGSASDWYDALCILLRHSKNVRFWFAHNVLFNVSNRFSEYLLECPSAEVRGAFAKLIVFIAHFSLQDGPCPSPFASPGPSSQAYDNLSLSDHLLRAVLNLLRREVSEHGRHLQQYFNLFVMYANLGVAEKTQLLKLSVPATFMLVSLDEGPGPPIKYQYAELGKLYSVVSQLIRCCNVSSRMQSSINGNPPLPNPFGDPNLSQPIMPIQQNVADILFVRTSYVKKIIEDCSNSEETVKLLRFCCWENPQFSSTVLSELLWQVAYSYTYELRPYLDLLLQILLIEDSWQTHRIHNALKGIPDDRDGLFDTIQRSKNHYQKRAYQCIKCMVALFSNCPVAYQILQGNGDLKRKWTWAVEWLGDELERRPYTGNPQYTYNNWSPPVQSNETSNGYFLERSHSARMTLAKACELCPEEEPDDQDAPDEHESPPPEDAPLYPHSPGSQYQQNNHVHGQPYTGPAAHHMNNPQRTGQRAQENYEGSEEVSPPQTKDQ
USP46, sequence (P62068 whole entry): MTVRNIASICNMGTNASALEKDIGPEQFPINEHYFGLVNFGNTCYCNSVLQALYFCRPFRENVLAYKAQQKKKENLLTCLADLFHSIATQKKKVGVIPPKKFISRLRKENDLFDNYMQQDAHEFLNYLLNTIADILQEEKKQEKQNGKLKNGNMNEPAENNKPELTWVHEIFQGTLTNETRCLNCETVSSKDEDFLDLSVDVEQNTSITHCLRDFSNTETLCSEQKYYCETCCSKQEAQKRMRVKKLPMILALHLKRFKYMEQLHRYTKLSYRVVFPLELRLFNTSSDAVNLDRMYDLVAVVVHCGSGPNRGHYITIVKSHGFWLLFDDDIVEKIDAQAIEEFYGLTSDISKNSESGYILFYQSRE
UniProt O00487, sequence (O00487 whole entry): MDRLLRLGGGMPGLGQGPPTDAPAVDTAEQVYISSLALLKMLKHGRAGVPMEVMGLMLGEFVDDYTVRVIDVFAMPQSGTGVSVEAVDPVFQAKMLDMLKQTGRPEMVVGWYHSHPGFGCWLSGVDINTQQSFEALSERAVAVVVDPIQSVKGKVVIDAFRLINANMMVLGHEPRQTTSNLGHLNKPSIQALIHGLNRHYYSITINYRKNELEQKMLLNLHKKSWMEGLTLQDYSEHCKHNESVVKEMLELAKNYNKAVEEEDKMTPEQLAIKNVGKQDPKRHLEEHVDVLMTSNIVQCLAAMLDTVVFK

CC(NC(=O)CCl)c1noc(Cc2ccccc2)n1 (stereo not given)
inactive: USP42 0.115 | USP46 -0.0371 | USP47 0.0165 | USP48 -0.394 | USP5 -0.388 | USP54 0.507 | USP7 -0.475 | USP8 -0.579 | USP9X -0.262 | UniProt O00487 -0.231
